# Reference: PubChem BioAssay (NCATS)
# Records with an inconclusive call do not appear. Entries that show only a call come without a potency. A number with no mark means an inactive call. The source made the active and inactive calls. Calls follow the shape of the dose curve; as a rule, active = well fitted curve in the direction sought with a large enough effect; inconclusive = small, poorly fitted or top-dose-only effect, or another doubt; inactive = no such curve, though single readings can be large; an effect the other way counts as inactive or inconclusive.
# Columns and labels:
# [1] = molecular target: N-terminal Xaa-Pro-Lys N-methyltransferase 1 (Homo sapiens) (UniProt Q9BV86); experiment: qHTS Assay for Inhibitors of N-terminal methyltransferase 1 (NTMT1): LOPAC validation of the NTMT1 SAHH-coupled ThioGlo3 Assay (AID 1347143);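 also: SAH from peptide methylation measured as thiol fluorescence via SAHH coupling and ThioGlo3; nearly all actives have a fitted effect of over 70% in size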
# Outline: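 Recombinant human NTMT1 (125nM) was pre-incubated 1 min at room temperature with compounds over a concentration range, then a mix of 100uM SAM, 10uM SAHH and 15uM ThioGlo3 (concentrations in added reagent) was added. ThioGlo3 fluorescence (ex 340/em 450nm) after 30 min was normalized to the initial reading.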
# [2] = test system: Zika virus NS2B-NS3 protease (unlinked); experiment: Optimization of GU AMC qHTS for Zika virus inhibitors: Unlinked NS2B-NS3 protease assay (AID 1347151); also: series mostly up to about 52 µM; nearly all actives have a fitted effect of over 80% in size
# Outline: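 Fluorescence read-out (340 nm ex / 450 nm em) of AMC peptide cleavage, taken immediately and after 15 min at room temperature (~20% conversion). Enzyme was the unlinked NS2B–NS3 complex at 25 nM in Tris pH 8.0 buffer.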
# [3] = test system: Zika virus NS2B-NS3 protease; experiment: Primary screen GU AMC qHTS for Zika virus inhibitors (AID 1347154); also: nearly all actives have a fitted effect of over 70% in size; also: potency is read from the fitted curve at half-maximal effect
# Outline: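 Unlinked Zika NS2B hydrophilic domain–NS3 protease complex at 25 nM in 10 mM Tris-HCl pH 8.0, 0.01% Tween 20, with an AMC peptide substrate. Fluorescence change (340/450 nm) over 15 min at room temperature, normalized to controls, fitted to 4-parameter Hill.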
# [4] = qHTS of pediatric cancer cell lines to identify multiple opportunities for drug repurposing: Confirmatory screen for BT-37 cells (AID 1347117); also: potency is read from the fitted curve at half-maximal effect;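 also: viability measured after 48 h of compound exposure; nearly all actives have a fitted effect of over 55% in size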
# Outline: (§1)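 Viability after 48 h compound treatment at 37C, 500-1,000 cells/well, read as ATP luminescence with CellTiter-Glo. Primary screens used 11-point (MIPE, 0.78 nM-46 µM) or 8-point (NPC, 0.59 nM-46 µM) final concentrations; follow-up screens used 11-point dilutions.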
# [5] = qHTS of pediatric cancer cell lines to identify multiple opportunities for drug repurposing: Confirmatory screen for MG 63 (6-TG R) cells (AID 1347119); also: nearly all actives have a fitted effect of over 55% in size; also: potency is read from the fitted curve at half-maximal effect
# Outline: as §1
# [6] = qHTS of pediatric cancer cell lines to identify multiple opportunities for drug repurposing: Confirmatory screen for control Hh wild type fibroblast cells (AID 1347121); also: nearly all actives have a fitted effect of over 70% in size
# Outline: as §1
# [7] = qHTS of pediatric cancer cell lines to identify multiple opportunities for drug repurposing: Confirmatory screen for U-2 OS cells (AID 1347122); also: nearly all actives have a fitted effect of over 65% in size
# Outline: as §1
# [8] = qHTS of pediatric cancer cell lines to identify multiple opportunities for drug repurposing: Confirmatory screen for RD cells (AID 1347124);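 also: cells exposed to compound for 48 h before viability readout; nearly all actives have a fitted effect of over 65% in size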; also: potency is read from the fitted curve at half-maximal effect
# Outline: as §1
# [9] = qHTS of pediatric cancer cell lines to identify multiple opportunities for drug repurposing: Confirmatory screen for Rh30 cells (AID 1347126); also: nearly all actives have a fitted effect of over 55% in size; also: potency is read from the fitted curve at half-maximal effect
# Outline: as §1
# [10] = qHTS of pediatric cancer cell lines to identify multiple opportunities for drug repurposing: Confirmatory screen for SK-N-SH cells (AID 1347129);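 also: cells exposed to compound for 48 h before viability read; nearly all actives have a fitted effect of over 60% in size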; also: potency is read from the fitted curve at half-maximal effect
# Outline: as §1
# [11] = qHTS of pediatric cancer cell lines to identify multiple opportunities for drug repurposing: Confirmatory screen for TC32 cells (AID 1347118);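 also: potency is read from the fitted curve at half-maximal effect; cells exposed to compound for 48 h before the read; nearly all actives have a fitted effect of over 65% in size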
# Outline: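 qHTS, TC32, 48 h drug treatment, CellTiter-Glo luminescence as a proxy for metabolically active cells; primary top concentration 46 µM (MIPE 11-pt, NPC 8-pt); confirmatory 11-pt.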
# [12] = qHTS of pediatric cancer cell lines to identify multiple opportunities for drug repurposing: Confirmatory screen for Saos-2 cells (AID 1347127); also: nearly all actives have a fitted effect of over 60% in size; also: potency is read from the fitted curve at half-maximal effect
# Outline: as §1
# [13] = qHTS of pediatric cancer cell lines to identify multiple opportunities for drug repurposing: Confirmatory screen for Rh18 cells (AID 1347125); also: nearly all actives have a fitted effect of over 55% in size; also: potency is read from the fitted curve at half-maximal effect
# Outline: as §1
# [14] = qHTS of pediatric cancer cell lines to identify multiple opportunities for drug repurposing: Confirmatory screen for OHS-50 cells (AID 1347128); also: potency is read from the fitted curve at half-maximal effect
# Outline: as §1
# [15] = test system: Zika virus NS2B-NS3 protease (unlinked complex); experiment: Primary screen GU Rhodamine qHTS for Zika virus inhibitors: Unlinked NS2B-NS3 protease assay (AID 1347159); also: nearly all actives have a fitted effect of over 60% in size
# Outline: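 A qHTS format was used, with compound concentrations ranging up to 114 microM. Each compound was preincubated with 25 nM NS2B-NS3 protease, and the substrate was then added at 1.5 microM. Curves were fitted with a 4-parameter Hill model.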
# Furin (Homo sapiens) = Furin (Homo sapiens) (UniProt P09958); experiment: Furin counterscreen qHTS for Zika virus inhibitors (AID 1347149); also: potency is read from the fitted curve at half-maximal effect; nearly all actives have a fitted effect of over 70% in size
# Outline: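 Fluorogenic cleavage of BOC-RVRR-AMC (2 microM final, Km ~15 µM) was monitored (ex 340, em 450 nm) at 37C after 15 min RT preincubation of 5 nM furin with compounds in HEPES pH 7.0 buffer with CaCl2 and Triton X-100. Percent inhibition was fitted to a 4-parameter Hill curve.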
# [16] = test system: Zika virus NS2B-NS3 protease (linked construct); experiment: Confirmatory screen NINDS AMC qHTS for Zika virus inhibitors (AID 1347152); conditions: Purified linked NS2B-NS3, AMC substrate fluorescence
# Outline: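 Linked NS2B-NS3 1 nM, Tris pH 8.0/0.01% Tween 20; cpd 15 min RT dark; + Nle-KRR-AMC 10 µM (Km 18.3 µM); read 0 and 15 min, 340/450 nm; %inh vs controls, 4-param Hill.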
# [17] = ZIKV-mCherry secondary qHTS for Zika virus inhibitors (AID 1347158); also: top concentration of the series differs between compounds
# Outline: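 Vero cells (5,000/well) were given compound, then infected with ZIKV-mCherry at MOI 1 for 48–72 h at 37 °C. After PFA fixation and Hoechst staining, imaging gave percent mCherry-positive cells. The positivity threshold was RFU above 450, 3 SD over negative controls.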
# [18] = Confirmatory screen GU Rhodamine qHTS for Zika virus inhibitors qHTS (AID 1347157)
# Outline: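 Buffer 10 mM Tris-HCl pH 8.0, 0.01% Tween 20. Unlinked protease 25 nM; compound preincubation 15 min, RT, protected from light. Substrate Rhod110, 1.5 microM; ~15% conversion in 15 min.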
# N-terminal Xaa-Pro-Lys N-methyltransferase 1 (Homo sapiens), sequence (Q9BV86 whole entry, looked up): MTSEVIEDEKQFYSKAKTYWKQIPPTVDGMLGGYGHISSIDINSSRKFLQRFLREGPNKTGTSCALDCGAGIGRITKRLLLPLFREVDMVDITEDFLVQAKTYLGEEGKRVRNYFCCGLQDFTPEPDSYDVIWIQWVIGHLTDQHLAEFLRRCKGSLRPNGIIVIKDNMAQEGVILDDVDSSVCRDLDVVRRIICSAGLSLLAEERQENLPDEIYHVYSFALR
# Furin (Homo sapiens), sequence (P09958 whole entry, looked up): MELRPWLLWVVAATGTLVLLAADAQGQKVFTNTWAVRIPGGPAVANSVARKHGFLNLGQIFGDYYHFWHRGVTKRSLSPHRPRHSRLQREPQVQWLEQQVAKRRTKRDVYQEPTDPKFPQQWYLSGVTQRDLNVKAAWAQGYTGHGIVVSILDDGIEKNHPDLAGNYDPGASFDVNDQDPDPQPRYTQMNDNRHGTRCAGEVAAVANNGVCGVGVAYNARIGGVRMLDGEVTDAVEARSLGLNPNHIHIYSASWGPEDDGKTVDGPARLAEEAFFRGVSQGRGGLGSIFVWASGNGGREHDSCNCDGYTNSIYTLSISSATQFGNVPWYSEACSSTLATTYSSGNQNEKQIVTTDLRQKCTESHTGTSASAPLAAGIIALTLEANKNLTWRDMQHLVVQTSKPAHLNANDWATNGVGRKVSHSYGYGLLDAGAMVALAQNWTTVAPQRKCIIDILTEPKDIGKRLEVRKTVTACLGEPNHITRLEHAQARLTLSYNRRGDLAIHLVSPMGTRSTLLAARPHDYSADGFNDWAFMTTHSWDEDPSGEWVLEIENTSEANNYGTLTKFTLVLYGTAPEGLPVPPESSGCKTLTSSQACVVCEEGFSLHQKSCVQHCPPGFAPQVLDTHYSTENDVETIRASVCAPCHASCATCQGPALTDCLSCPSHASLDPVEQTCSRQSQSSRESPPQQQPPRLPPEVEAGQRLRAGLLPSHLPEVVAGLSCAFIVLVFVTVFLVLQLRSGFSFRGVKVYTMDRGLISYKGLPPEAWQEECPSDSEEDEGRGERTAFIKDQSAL
compound,measurement,setting,value
CCOC(=O)[C@H](CCc1ccccc1)N[C@@H](C)C(=O)N1[C@H](C(=O)O)C[C@H]2CCCC[C@@H]21,outcome,[1],inactive
same,outcome,[2],inactive
O=C1OC2(c3ccccc31)c1cc(Br)c(O)c(Br)c1Oc1c2cc(Br)c(O)c1Br,Potency,[3],inactive
O=C(Oc1cccc2cccnc12)c1ccccc1,Potency,[4],20.8 µM (active)
same,Potency,[5],inactive
same,Potency,[6],inactive
same,Potency,[7],inactive
same,Potency,[8],inactive
same,Potency,[9],inactive
same,Potency,[10],inactive
same,Potency,[3],inactive
NS(=O)(=O)c1cc2c(cc1Cl)NC(CC1CCCC1)NS2(=O)=O (configuration not stated),Potency,[3],inactive
CCN(CC)CCOc1ccc2c(c1)C(=O)c1cc(OCCN(CC)CC)ccc1-2,Potency,[4],20.8 µM (active)
same,Potency,[11],9.27 µM (active)
same,Potency,[5],inactive
same,Potency,[6],inactive
same,Potency,[7],inactive
same,Potency,[8],inactive
same,Potency,[12],inactive
same,Potency,[10],18.7 µM (active)
same,Potency,[3],inactive
CC(=O)NCCCCCC(=O)O,Potency,[3],inactive
O=C(CCCN1CC=C(n2c(=O)[nH]c3ccccc32)CC1)c1ccc(F)cc1,Potency,[4],inactive
same,Potency,[5],inactive
same,Potency,[6],inactive
same,Potency,[8],inactive
same,Potency,[13],inactive
same,Potency,[9],inactive
same,Potency,[12],inactive
same,Potency,[14],inactive
same,Potency,[3],inactive
same,outcome,[15],inactive
NC(N)=NCc1cccc(I)c1,outcome,[1],inactive
same,outcome,[2],inactive
CC(=O)OCC1=C(C(=O)O)N2C(=O)[C@@H](NC(=O)CSc3ccncc3)[C@H]2SC1,Potency,[3],inactive
CCCCCCCCCCCCCCCC(=O)O,Potency,[3],inactive
CCC(CC)(CC(=O)Nc1cccc(/C=C/c2nc(C3CCC3)cs2)c1)C(=O)O,Potency,Furin (Homo sapiens),21.5 µM (active)
same,Potency,[16],24.1 µM (active)
same,Potency,[3],inactive
same,outcome,[17],inactive
CC(=O)O[C@]1(C(C)=O)CC[C@H]2[C@@H]3C=C(C)C4=CC(=O)CC[C@]4(C)[C@H]3CC[C@@]21C,Potency,[3],inactive
CCCCCCCCCCC[C@@H](C[C@@H]1OC(=O)[C@H]1CCCCCC)OC(=O)[C@H](CC(C)C)NC=O,Potency,[4],inactive
same,Potency,[5],inactive
same,Potency,[6],inactive
same,Potency,[7],inactive
same,Potency,[13],inactive
same,Potency,[9],inactive
same,Potency,[12],inactive
same,Potency,[14],inactive
same,Potency,[10],inactive
O=C1C(CCS(=O)c2ccccc2)C(=O)N(c2ccccc2)N1c1ccccc1 (configuration not stated),Potency,[3],inactive
COc1cc(C(=S)N2CCOCC2)ccc1O,Potency,[3],inactive
CC(C)=CCOc1ccc(/C=C/C(=O)c2ccc(OCC=C(C)C)cc2OCC(=O)O)cc1,Potency,Furin (Homo sapiens),66.3 µM (active)
same,Potency,[18],5.62 µM (active)
CC(C)(C)NC[C@H](O)COc1nsnc1N1CCOCC1,outcome,[2],inactive
same,Potency,[3],inactive
NC(N)=NN=C(/C=C/c1ccc([N+](=O)[O-])o1)/C=C/c1ccc([N+](=O)[O-])o1,Potency,[4],1.47 µM (active)
same,Potency,[7],inactive
same,Potency,[8],4.14 µM (active)
same,Potency,[13],4.65 µM (active)
same,Potency,[9],2.08 µM (active)
same,Potency,[14],5.22 µM (active)
same,Potency,[10],2.35 µM (active)
Nc1nc(Cl)nc2c1ncn2[C@@H]1O[C@H](CO)[C@@H](O)[C@@H]1F,Potency,[4],0.329 µM (active)
same,Potency,[11],0.369 µM (active)
same,Potency,[5],0.522 µM (active)
same,Potency,[6],inactive
same,Potency,[7],inactive
same,Potency,[8],inactive
same,Potency,[9],5.22 µM (active)
same,Potency,[12],0.465 µM (active)
same,Potency,[3],inactive
CCCCC(CC)CN1CN(CC(CC)CCCC)CC(C)(N)C1 (configuration not stated),Potency,[3],inactive
Cc1c[nH]c2ccccc12,Potency,[3],inactive
OC(C#CCN1CCCC1)(c1ccccc1)c1ccccc1,Potency,[3],inactive
O=C1C(O)=C(O)C(=O)C(O)=C1O,Potency,[3],inactive
COc1ccc2c(c1)c1c3n2CCN(C)C3=NCC1,Potency,[3],inactive
CN1CCN(CCC(=O)N2c3ccccc3Sc3ccc(C(F)(F)F)cc32)CC1,Potency,[3],inactive
CC(C)(Cc1c[nH]c2ccccc12)NCC(O)COc1ccccc1C#N (configuration not stated),Potency,[3],inactive
O=C(O)CCC(=O)Nc1ccc(S(=O)(=O)Nc2nccs2)cc1,Potency,[3],inactive
C/C=C/c1ccc(O)c(OC)c1,Potency,[3],inactive
Cc1c(-c2ccccc2)oc2c(C(=O)OCCN3CCCCC3)cccc2c1=O,Potency,[3],inactive
OCCOCCN1CCN(C2=Nc3ccccc3Sc3ccccc32)CC1,Potency,[3],inactive
N[C@H](C(=O)O)[C@@H](O)c1ccc(O)c(O)c1,Potency,[3],12.8 µM (active)
CCN(CC)CCNC(=O)COc1ccc(OC)cc1,Potency,[3],inactive
COc1ccc(CN(CCN(C)C)c2ncccn2)cc1,Potency,[3],inactive
O=C(N/N=C/c1ccc([N+](=O)[O-])o1)c1ccc(O)cc1,Potency,[3],inactive
CC(C)Cc1ccc(CC(=O)O)cc1,Potency,[3],inactive
CCOC(=O)c1ccc(N)cc1,Potency,[3],inactive
CN1CCC(OC(c2ccccc2)c2ccccc2)CC1,Potency,[3],inactive
N/C(=N\N=C\c1ccc(Cl)cc1)N/N=C/c1ccc(Cl)cc1,Potency,[3],inactive
COc1ccc(S(=O)(=O)N2c3ccc(Cl)cc3[C@@](O)(c3ccccc3Cl)[C@H]2C(=O)N2CCC[C@@H]2C(N)=O)cc1OC,Potency,[3],inactive
CN(C)CCOC(=O)C(c1ccccc1)C1(O)CCCC1 (configuration not stated),Potency,[3],inactive
O=C(O)P(=O)(O)O,Potency,[3],inactive
CNCCc1ccccn1,Potency,[3],inactive
CCC(C(=O)OCCOCCN(CC)CC)c1ccccc1 (configuration not stated),Potency,[3],inactive
O=C(CN1CCN(Cc2ccc3c(c2)OCO3)CC1)N1c2ccccc2Sc2ccccc21,Potency,[3],inactive
CC(=O)O[C@]1(C(C)=O)CC[C@H]2[C@@H]3C=C(Cl)C4=CC(=O)CC[C@]4(C)[C@H]3CC[C@@]21C,Potency,[3],inactive
CC(C)CCCC(C)N (configuration not stated),Potency,[3],inactive
Cc1ccc(-c2ncc(Cl)cc2-c2ccc(S(C)(=O)=O)cc2)cn1,Potency,[3],inactive
CCCCCCCC/C=C\CCCCCCCCN,Potency,[3],inactive
CCC1Nc2cc(Cl)c(S(N)(=O)=O)cc2S(=O)(=O)N1 (configuration not stated),Potency,[3],inactive
